High-throughput results from PubChem BioAssay.
The list is not random: actives were taken first. Their share in the collection is about 3.5%.
GPR151 activ = activators of human GPR151, primary screen, cell-based, PathHunter beta-arrestin, luminescence. G-protein coupled receptor 151 (Homo sapiens), Q8TDV0. 650,000 compounds, 1% hits. PathHunter beta-arrestin GPR151 cells. AID 1508602, 2020. activation, % at 11.2 µM; in the data active means activation above about 4.9%
FBW7 act = FBW7 E3 ligase activators, primary screen, biochemical, AlphaScreen, human. normalized activity (activation), % at 26.1 µM. AID 1259310, 2017. 650,000 compounds, 0.13% hits. AlphaScreen FBW7–phospho-cyclin E peptide binding, activator screen. F-box/WD repeat-containing protein 7 (Homo sapiens), Q969H0; in the data active means normalized activity above about 1.9%;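 further: purified mutant Fbw7 with reduced substrate affinity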
MITF primary = MITF inhibitors, primary screen, biochemical, AlphaScreen, human | Microphthalmia-associated transcription factor (Homo sapiens), O75030 | AlphaScreen MITF homodimerization, bead proximity signal | inhibition, % at 2.6 µM | 650,000 compounds, 0.91% hits | AID 1259374, 2018; in the data active means inhibition above about 50%
Target sequence (O75030 whole entry, looked up): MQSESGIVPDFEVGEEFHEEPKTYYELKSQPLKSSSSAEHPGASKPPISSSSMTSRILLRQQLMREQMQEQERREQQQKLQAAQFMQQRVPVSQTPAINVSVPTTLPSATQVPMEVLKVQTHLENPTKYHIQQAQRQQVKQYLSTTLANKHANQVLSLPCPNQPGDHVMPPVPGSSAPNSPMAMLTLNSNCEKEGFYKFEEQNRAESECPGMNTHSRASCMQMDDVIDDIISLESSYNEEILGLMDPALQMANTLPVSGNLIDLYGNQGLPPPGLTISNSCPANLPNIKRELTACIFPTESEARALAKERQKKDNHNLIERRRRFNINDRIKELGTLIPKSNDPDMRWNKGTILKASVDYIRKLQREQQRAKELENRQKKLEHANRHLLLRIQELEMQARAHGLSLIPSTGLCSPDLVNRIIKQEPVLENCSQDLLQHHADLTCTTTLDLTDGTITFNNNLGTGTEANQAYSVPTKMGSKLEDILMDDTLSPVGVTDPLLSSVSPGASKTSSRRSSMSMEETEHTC
TEAD-YAP block = TEAD-YAP interaction inhibition, primary screen, TEAD-YAP interaction inhibitor project, luminescence, HEK-TIYL cells | TEAD-Gal4/YAP UAS-luciferase luminescence | inhibition, % at 9.12 µM | 640,000 compounds, 1.4% hits | AID 1259422, 2018; in the data active means inhibition above about 32%
Numbers stand for hits; 0 = inactive.

SMILES	GPR151 activ	FBW7 act	MITF primary	TEAD-YAP block
CCOC(=O)N1CCN(C(=O)Cn2nnnc2CN2CCCCCC2)CC1	0	0	0	0
O=C(c1cccc(S(=O)(=O)N2CCCC2)c1)c1cccc(S(=O)(=O)N2CCCC2)c1	0	0	0	33
CCc1ccc(C2C3=C(Nc4c2c(=O)[nH]c(=O)n4CCOC)c2ccccc2C3=O)cc1 (stereo unspecified)	0	0	0	43
COc1cccc(OC)c1C(=O)Nc1ccc2c(c1)OCCO2	0	0	0	0
CN1CCCN(c2cc(-c3ccc(OC4CCCCO4)cc3)ncn2)CC1 (stereo unspecified)	0	0	0	0
COc1ccc(NC(=O)COc2ccc(/C=N/NC(=S)NC(C)C)cc2OC)cc1	0	0	0	33
COc1ccc(CNc2nc(Nc3ccc(N4CCOCC4)cc3)nc3cc(OC)c(OC)cc23)cc1	0	0	0	0
O=C(Nc1ccc(F)c(F)c1F)C1Cc2ccccc2CN1C(=O)c1ccco1 (stereo unspecified)	0	0	0	0
Cc1ccc(NC(=S)c2c(-c3ccccc3)c3c4n(c(-c5ccc(C)cc5)nn24)CCCC3)cc1	0	0	0	0
Cc1cnc(Nc2ccccc2)nc1Nc1ccc(N2CCOCC2)cc1	0	0	0	61.9
CC(C)n1cnc2c(Nc3ccc(N4CCOCC4)cc3)nc(-c3ccc(C(N)=O)cc3)nc21	0	0	0	32.3
Cc1ccc(C)c(NC(=O)CSc2nc3c(c(=O)n2C)SCC3)c1	0	0	0	0
O=C1NC(=O)N(c2ccccc2)C(=O)/C1=C\c1ccc(-c2ccc([N+](=O)[O-])cc2)o1	0	0	0	0
O=C1NC(=S)S/C1=C/c1ccc[nH]1	0	0	0	49
Cc1cccc(C(=O)NC(=S)Nc2cccc(C(=O)O)c2)c1	0	0	0	0
CN(C(=O)COc1ccc(Cl)cc1Cl)c1ccccc1	0	0	0	0
Cc1occc1C(=O)N/N=C/C1CCCCC1	0	0	0	0
O=[N+]([O-])c1cccc(NC(c2ccco2)c2ccc3cccnc3c2O)c1 (stereo unspecified)	0	0	82	75
COc1ccc(C=C(C(=O)Nc2ccccc2OC)C(=O)Nc2ccccc2OC)cc1O	0	0	0	57
Cc1cc(Nc2ccc(N3CCOCC3)cc2)nc(Nc2ccc(C(F)(F)F)cc2)n1	0	0	0	0
COc1cccc2sc(Nc3nc(-c4cccnc4)cs3)nc12	0	0	0	39
O=S(=O)(NCCc1csc(-c2ccc(Cl)cc2)n1)c1cccc(F)c1	0	0	0	0
CCCCCc1c2c(C)c(C(=O)OCC)nc-2cc2n1CC(C)=C2C	0	0	0	41
O=C(Nc1ccc(Br)cc1)c1cccc(S(=O)(=O)NCc2ccccc2)c1	0	0	0	41
O=C(N/N=C/c1ccccc1O)c1cccc2cc[nH]c12	0	0	0	80.9
SMILES	GPR151 activ	FBW7 act	MITF primary	TEAD-YAP block
CCN(CC)C(=O)C1CCCN(c2cccc(C(=O)NCc3ccccc3)c2)C1 (stereo unspecified)	0	0	0	0
CCSC1=NSC2=NC(=O)/C(=C\c3ccc([N+](=O)[O-])cc3)C(=N)N12	0	0	0	0
C=C1c2cccc(O)c2C(O)=C2C(=O)C3(O)C(O)=C(C(N)=O)C(=O)C(N(C)C)C3C(O)C12 (stereo unspecified)	0	0	111.4	0
OC1CCC(Nc2nccc(NCc3cccc(C(F)(F)F)c3)n2)CC1 (stereo unspecified)	0	0	0	48
COc1ccc(CCNC(=O)c2csc(Nc3nc4ccccc4n3C)n2)cc1	0	0	0	0
Cc1ccc(C)c(N2CCN(C(=O)c3cnn4c(C)c(Cc5ccccc5Cl)c(C)nc34)CC2)c1	0	0	0	0
CCOc1cc(C(=O)Nc2ccc3sc(C)nc3c2)cc(OCC)c1OCC	0	0	0	0
CCC(=O)N(/C=C1\Sc2ccccc2C1=O)c1ccccc1	0	0	0	0
O=C(CN1CCN(c2nc(-c3ccccc3)cs2)CC1)Nc1ccccc1[N+](=O)[O-]	0	0	0	0
CN(C)N1C(N)=C(C#N)C(c2ccc(C(F)(F)F)cc2)C2=C1CCCC2=O (stereo unspecified)	0	2.1	0	0
CC(=O)N(C1=C(N(C)C)C(=O)c2ccccc2C1=O)c1ccc(Cl)cc1	0	0	0	72.6
COc1cccc2c(C)cc(N3CCN(C)CC3)nc12	0	1.9	0	0
Cc1cc(NC(=O)c2ccco2)cc(C)c1I	0	0	0	0
COCCCNC(=O)Cn1c(=O)n(-c2ccccc2)c(=O)c2c1c1cc(C)ccc1n2C	0	0	0	0
COc1ccc(/C=C/C(=O)Nc2sc3c(c2C(N)=O)CCCCC3)cc1	0	0	0	0
CCOC(=O)c1c(N)sc(C(=O)NC2CCCCC2)c1C	0	0	0	70
Clc1ccc(-n2ncc3c(N4CCCCCC4)ncnc32)cc1	0	0	0	90
CCn1c(SCC(=O)O)nnc1-c1cccs1	0	0	0	0
COc1ccc(Cc2nnc(C3CCN(C(=O)Cn4cnc5ccccc54)CC3)s2)cc1	0	0	0	54
COc1ccc(-n2c(SCC(=O)c3ccccc3)nc3c(c2=O)SC(C)C3)cc1 (stereo unspecified)	0	0	0	0
CN(C)c1ccc2nc3ccc(=[N+](C)C)cc-3sc2c1	0	19.5	0	0
O=C(/C=C/c1ccc(O)c(O)c1)OC(Cc1ccc(O)c(O)c1)C(=O)O (stereo unspecified)	0	0	88.5	0
CCOc1cc(C2C(C(=O)OCCc3ccccc3)=C(C)NC3=C2C(=O)CC(c2ccc(OC)cc2)C3)ccc1O (stereo unspecified)	0	0	0	0
O=C(Cn1cnc2c(cnn2-c2ccc(F)cc2)c1=O)Nc1ccccc1F	0	0	0	0
O=C(Nc1nc2ccccc2s1)c1ccc(Cl)cc1Cl	0	0	0	81
SMILES	GPR151 activ	FBW7 act	MITF primary	TEAD-YAP block
O=C(Nc1cccc(Br)c1)c1ccc(O)cc1	0	0	0	0
NC(=S)/N=C1\CCN(c2cccc(C(F)(F)F)c2)N1	0	0	0	35
COC(=O)c1ccccc1NC(=O)Nc1ccccc1C	0	0	0	0
COc1cc(Br)cc(/C=N/NC(=O)c2cc(C)[nH]n2)c1O	0	0	55.0	0
O=C1NC(=O)N(c2cccc(Cl)c2)C(=O)/C1=C/c1ccc(I)o1	0	0	67	0
O=[N+]([O-])c1ccc(N2CCc3ccccc3C2)c([N+](=O)[O-])c1	0	0	0	0
Cc1ccc(NC(=O)c2c(O)c3c([nH]c2=O)CCCC3)cc1	0	0	0	0
CCCOc1ccc(C2C(C(=O)OC)=CN(CCOC)C=C2C(=O)OC)cc1	0	2.1	0	0
CC1=C/C(=N/Nc2nc3ccccc3[nH]2)CC(C)(C)C1	0	0	0	0
Cn1cccc1C(CNS(=O)(=O)c1cc(F)ccc1F)N1CCCC1 (stereo unspecified)	0	0	0	0
COc1cccc(C(=O)N2CCN3C(=O)[C@@H](C)NC(=O)[C@H]3C2)c1	0	0	0	0
O=C(CNS(=O)(=O)c1ccccc1)NCC(=O)N1CCOCC1	0	0	0	0
